The text below walks through data of PubChem BioAssay (NCI).

Molecules are shown by their SMILES. Several values for one entry are separate records, joined by “and”; a condition that tells them apart may be missing. Equal entries are not always repeated. The panel holds about 83,000 compounds, 20% with a hit somewhere; the sample as a whole holds those more often.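 Percent growth is the endpoint: 0 to 100 indicates growth inhibition (40 means 60% inhibition), 0 means no net growth, and negative values indicate cell death.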 Activity calls are given as the source filed them. Rule for the calls: active = growth percent below 10; inactive = the rest.

Among the test systems are SR leukemia; RPMI-8226 leukemia; OVCAR-8 ovarian; OVCAR-5 ovarian; OVCAR-4 ovarian; SK-OV-3 ovarian; IGROV1 ovarian; OVCAR-3 ovarian; HS 578T breast; NCI/ADR-RES ovarian.
What all share (experiment): NCI-60 one-dose screen, 48 h (100 = growth as untreated, 0 = no growth, -100 = all killed)
Holding throughout (conditions): 10 µM unless noted

On to `Nc1cc(N)c(N)cc1N`, for which the growth was -7.21% (active) in the test with SR leukemia; 89.7% (inactive) in the test with RPMI-8226 leukemia; 63.3% (inactive) with OVCAR-8 ovarian; -9.01% (active) in the test with OVCAR-5 ovarian; 25.3% (inactive) in the test on OVCAR-4 ovarian; 98.4% (inactive) in the test with SK-OV-3 ovarian. Further, the growth in the test on IGROV1 ovarian was 47.6% (inactive); with OVCAR-3 ovarian, -55.1% (active); with HS 578T breast, 67.7% (inactive); in the test on NCI/ADR-RES ovarian, 59.6% (inactive).

For the compound `COc1ccc2cc1Oc1ccc(cc1)C[C@H]1c3cc(c(OC)cc3CCN1C)Oc1c(OC)c(OC)cc3c1[C@H](C2)N(C)CC3`, the growth was -7.9% (active) in the test with SR leukemia; -31.2% (active) in the test on RPMI-8226 leukemia; 72.3% (inactive) in the test with OVCAR-5 ovarian; 110% (inactive) with SK-OV-3 ovarian; 70.4% (inactive) in the test on OVCAR-3 ovarian; 46% (inactive) in the test with HS 578T breast.

As for `CC1(C)COC(=S)N1`, the growth was 93.8% (inactive) in the test on SR leukemia; 103% (inactive) in the test on OVCAR-8 ovarian; 93.4% (inactive) with OVCAR-5 ovarian; 102% (inactive) in the test with OVCAR-4 ovarian; 109% (inactive) in the test with SK-OV-3 ovarian; 95.8% (inactive) with IGROV1 ovarian. Also, the growth in the test on OVCAR-3 ovarian was 110% (inactive); with HS 578T breast, 106% (inactive).

For the compound `CC1CCC(C(C)C)C(NNC(N)=O)C1` (stereo not given), the growth with SR leukemia was 100% (inactive); in the test on RPMI-8226 leukemia, 98.5% (inactive); in the test on OVCAR-8 ovarian, 100% (inactive); in the test on OVCAR-5 ovarian, 131% (inactive); in the test on OVCAR-4 ovarian it was 111% (inactive); with SK-OV-3 ovarian, 109% (inactive). The growth in the test with IGROV1 ovarian was 110% (inactive); with OVCAR-3 ovarian, 103% (inactive); in the test on HS 578T breast, 91.6% (inactive); in the test with NCI/ADR-RES ovarian, 105% (inactive).

For the compound `OC1COC(OCc2ccccc2)C(O)C1O` (stereo not given), the growth in the test with RPMI-8226 leukemia was 103% (inactive); in the test with OVCAR-5 ovarian, 99.1% (inactive); in the test on OVCAR-4 ovarian, 88.5% (inactive); in the test on SK-OV-3 ovarian it was 98.9% (inactive); in the test on IGROV1 ovarian it was 92.4% (inactive); in the test on OVCAR-3 ovarian, 106% (inactive). Also, the growth in the test on NCI/ADR-RES ovarian is 103% (inactive).

Consider `O=C(/C=C/c1ccccc1)c1ccccc1`, for which the growth with RPMI-8226 leukemia is 32% (inactive); with OVCAR-8 ovarian, 103% (inactive); with OVCAR-5 ovarian, 98.4% (inactive); in the test on OVCAR-4 ovarian, 95.3% (inactive); in the test on SK-OV-3 ovarian, 91.7% (inactive); with IGROV1 ovarian it was 84.7% (inactive). Besides, the values for the growth in the test on OVCAR-3 ovarian and with HS 578T breast were 98.7% (inactive) and 98.4% (inactive), respectively.

Take `O=C(CO)C(O)C(O)C(O)C(O)CO` (stereo not given): the growth in the test with SR leukemia was 103% (inactive) and 93.9% (inactive); with RPMI-8226 leukemia, 107% (inactive) and 100% (inactive); in the test with OVCAR-8 ovarian it was 108% (inactive) and 99.9% (inactive); in the test on OVCAR-5 ovarian, 105% (inactive) and 109% (inactive); in the test with OVCAR-4 ovarian, 108% (inactive) and 116% (inactive); in the test on SK-OV-3 ovarian, 87.8% (inactive) and 85.7% (inactive). Also, the growth in the test with IGROV1 ovarian is 106% (inactive) and 109% (inactive); with OVCAR-3 ovarian it was 110% (inactive) and 109% (inactive); with HS 578T breast, 101% (inactive) and 104% (inactive); in the test with NCI/ADR-RES ovarian it was 106% (inactive) and 107% (inactive).

In the case of `O=c1[nH]cnc2c1ncn2C1OC(CO)C(O)C1O` (stereo not given), the growth in the test with SR leukemia was 106% (inactive) and 83.5% (inactive) and 88.4% (inactive); in the test with RPMI-8226 leukemia, 101% (inactive) and 93.6% (inactive) and 96.5% (inactive); with OVCAR-8 ovarian it was 106% (inactive) and 100% (inactive) and 103% (inactive); in the test with OVCAR-5 ovarian, 116% (inactive) and 114% (inactive) and 96.5% (inactive); with OVCAR-4 ovarian, 126% (inactive) and 118% (inactive) and 117% (inactive); with SK-OV-3 ovarian, 95.7% (inactive) and 104% (inactive) and 105% (inactive). Moreover, the growth with IGROV1 ovarian is 118% (inactive) and 133% (inactive) and 64.6% (inactive); with OVCAR-3 ovarian it was 113% (inactive) and 111% (inactive) and 107% (inactive); in the test on HS 578T breast, 109% (inactive) and 110% (inactive) and 91.9% (inactive); in the test with NCI/ADR-RES ovarian, 99.5% (inactive) and 105% (inactive) and 102% (inactive).

For the compound `CC(C)C(C)(C)c1ccc(O)cc1`, the growth in the test on SR leukemia was 97.8% (inactive); in the test with RPMI-8226 leukemia, 105% (inactive); in the test with OVCAR-8 ovarian, 106% (inactive); in the test on OVCAR-5 ovarian it was 106% (inactive); in the test with OVCAR-4 ovarian it was 108% (inactive); with SK-OV-3 ovarian, 107% (inactive). The growth in the test on IGROV1 ovarian was 111% (inactive); in the test with OVCAR-3 ovarian, 105% (inactive); with HS 578T breast, 114% (inactive); with NCI/ADR-RES ovarian, 113% (inactive).

In the case of `CCCCCCCCCCCCCCCc1ccc(N)c(OC2OC(CO)C(O)C(O)C2O)c1` (stereo not given), the growth with SR leukemia is 40.2% (inactive); in the test with RPMI-8226 leukemia, 28.7% (inactive); in the test with OVCAR-8 ovarian it was 87.1% (inactive); with OVCAR-5 ovarian, 65.8% (inactive); in the test on OVCAR-4 ovarian, 85.2% (inactive); in the test on SK-OV-3 ovarian it was 149% (inactive). Also, the growth with OVCAR-3 ovarian is 93.6% (inactive); in the test on HS 578T breast it was 103% (inactive).

As to `COc1ccc(Nc2ccc3ccccc3c2)cc1`, the growth is 66.5% (inactive) in the test with RPMI-8226 leukemia; 97.4% (inactive) in the test on OVCAR-5 ovarian; 79.5% (inactive) in the test on OVCAR-4 ovarian; 72.6% (inactive) in the test with SK-OV-3 ovarian; 78.7% (inactive) in the test with OVCAR-3 ovarian; 96.5% (inactive) in the test with HS 578T breast. In addition, the growth in the test on NCI/ADR-RES ovarian was 65.7% (inactive).

As to `CC1CCC2(C(=O)O)CCC3(C)C(=CCC4C5(C)CCC(O)C(C)(C)C5CCC43C)C2C1C` (stereo not given), the growth is 39.3% (inactive) and 46.8% (inactive) in the test on SR leukemia; 48.5% (inactive) and 83.4% (inactive) in the test on RPMI-8226 leukemia; 93.3% (inactive) in the test on OVCAR-8 ovarian; -8.77% (active) and 87.9% (inactive) in the test on OVCAR-5 ovarian; 59.3% (inactive) and 84.2% (inactive) with OVCAR-4 ovarian; 91.6% (inactive) and 104% (inactive) in the test on SK-OV-3 ovarian. The growth is 96.7% (inactive) and 105% (inactive) with IGROV1 ovarian; 56% (inactive) and 101% (inactive) with OVCAR-3 ovarian; -49% (active) and 63.1% (inactive) in the test on HS 578T breast; 16.5% (inactive) and 97.3% (inactive) with NCI/ADR-RES ovarian.

For `Cc1cc(-c2ccc(N=Nc3ccc4c(S(=O)(=O)O)cc(S(=O)(=O)O)c(N)c4c3O)c(C)c2)ccc1N=Nc1ccc2c(S(=O)(=O)O)cc(S(=O)(=O)O)c(N)c2c1O`, the growth was 101% (inactive) in the test with OVCAR-8 ovarian; 90.2% (inactive) with OVCAR-5 ovarian; 102% (inactive) in the test on SK-OV-3 ovarian; 78.5% (inactive) in the test with IGROV1 ovarian; 95.5% (inactive) in the test on OVCAR-3 ovarian; 119% (inactive) in the test with HS 578T breast. Also, the growth in the test on NCI/ADR-RES ovarian was 103% (inactive).

On to `CCCCNc1ccc(Nc2ccccc2)cc1`, for which the growth in the test with SR leukemia was 62.3% (inactive); with RPMI-8226 leukemia, -25% (active); in the test on OVCAR-8 ovarian it was 74.2% (inactive); in the test with OVCAR-5 ovarian it was 103% (inactive); with OVCAR-4 ovarian, 39% (inactive); in the test on IGROV1 ovarian, 58.7% (inactive). Also, the growth in the test on OVCAR-3 ovarian was 66% (inactive); in the test with HS 578T breast it was 105% (inactive); in the test on NCI/ADR-RES ovarian, 86.4% (inactive).
